Read-out in test [1]: Monocyte Chemoattractant Protein-1 (MCP1), CCL2 (gene 6347)
Briefly: BSK_LPS_MCP1: BioMAP Diversity Plus: LPS Assay for Monocyte Chemoattractant Protein-1 (MCP1) Biomarker Activity (AID 2283081).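 For AC50: secreted MCP-1 protein quantified by ELISA in culture supernatant.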 Particulars: primary human HUVEC with PBMC; actives raise or lower the signal. The essentials:
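Values derive from bidirectional fitting against DMSO of ELISA-measured MCP-1 in a human primary endothelial and mononuclear cell co-culture, 24 h after chemical addition under LPS activation.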

Test [2] in a line: BSK_LPS_PGE2: BioMAP Diversity Plus: LPS Assay for Prostaglandin E2 (PGE2) Biomarker Activity (AID 2283082).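 For AC50: secreted prostaglandin E2 measured by ELISA in LPS-stimulated co-culture.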 To be noted: primary human HUVEC with PBMC; actives raise or lower the signal. The procedure, abridged:
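Compounds were added to the LPS co-culture of endothelium and PBMC, and PGE2 was measured by ELISA after 24 h. Responses in either direction were fitted with DMSO as baseline.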

Read-out in test [3]: Macrophage colony-stimulating factor (MCSF), CSF1 (gene 1435)
The test is described as follows: BSK_LPS_MCSF: BioMAP Diversity Plus: LPS Assay for Macrophage colony-stimulating factor (MCSF) Biomarker Activity (AID 2283083). Particulars: primary human HUVEC with PBMC; actives raise or lower the signal. The procedure, abridged:
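Bidirectional fit versus DMSO of ELISA-measured M-CSF in co-cultured human umbilical vein endothelial cells and PBMC, sampled 24 h after dosing.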

Read-out in test [4]: Tissue Factor, F3 (gene 2152)
The test is described as follows: BSK_LPS_TissueFactor: BioMAP Diversity Plus: LPS Assay for Tissue Factor Biomarker Activity (AID 2283084). Particulars: primary human HUVEC with PBMC; actives raise or lower the signal. The essentials:
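Read-out: CD142 ELISA, 24 h. System: LPS-driven human endothelial/PBMC co-culture. Analysis: up- or down-signal fitted against DMSO.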

Read-out in test [5]: Tumor necrosis factor (Homo sapiens) (UniProt P01375)
Briefly: BSK_LPS_TNFa: BioMAP Diversity Plus: LPS Assay for Tumour Necrosis Factor alpha (TNFa) Biomarker Activity (AID 2283085).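 For AC50: TNFa protein level quantified by ELISA in the co-culture.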 Particulars: primary human HUVEC with PBMC; actives raise or lower the signal. The essentials:
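Cells (umbilical vein endothelium plus peripheral blood mononuclear cells) were dosed with chemical, incubated 24 h, then TNFa was quantified by ELISA; values derive from bidirectional fitting with DMSO as baseline.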

Read-out in test [6]: Vascular cell adhesion molecule 1 (VCAM1), VCAM1 (gene 7412)
Briefly: BSK_LPS_VCAM1: BioMAP Diversity Plus: LPS Assay for Vascular cell adhesion molecule 1 (VCAM1) Biomarker Activity (AID 2283086). Particulars: primary human HUVEC with PBMC; actives raise or lower the signal. The procedure, abridged: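 Cells are dosed in an LPS-stimulated endothelial/mononuclear co-culture and, after 24 h, VCAM-1 is quantified by ELISA. Activity in either direction is fitted relative to the DMSO negative control.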

Read-out in another test: CD38, CD38 (gene 952)
Briefly: BSK_SAg_CD38: BioMAP Diversity Plus: SAg Assay for CD38 Biomarker Activity (AID 2283087). To be noted: primary human HUVEC with PBMC; actives raise or lower the signal. The procedure, abridged: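 CD38 quantified by ELISA (fluorescence) in a superantigen-activated endothelial cell–PBMC co-culture at 24 h post-dose. Activity fitted in both directions relative to DMSO; parallel SRB and Alamar Blue cytotoxicity read-outs.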

Read-out in the next test: CD40, CD40 (gene 958)
Briefly: BSK_SAg_CD40: BioMAP Diversity Plus: SAg Assay for CD40 Biomarker Activity (AID 2283088). Particulars: primary human HUVEC with PBMC; actives raise or lower the signal. The essentials: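 Endpoint derived by fitting increases or decreases versus DMSO controls. CD40 is detected by fluorescence ELISA in a human vascular co-culture of endothelium and PBMC at 24 h.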

Read-out in the next test: CD69, CD69 (gene 969)
The test is described as follows: BSK_SAg_CD69: BioMAP Diversity Plus: SAg Assay for CD69 Biomarker Activity (AID 2283089).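 For AC50: cell surface CD69 protein quantified by ELISA with fluorescence detection.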 Particulars: primary human HUVEC with PBMC; actives raise or lower the signal. The procedure, abridged:
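HUVEC co-cultured with PBMC were dosed with chemical, and CD69 was measured by ELISA with fluorescence read-out 24 h later. Bidirectional curve fitting used DMSO as negative control and activity baseline.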

Read-out in test [7]: Monocyte Chemoattractant Protein-1 (MCP1), CCL2 (gene 6347)
Briefly: BSK_SAg_MCP1: BioMAP Diversity Plus: SAg Assay for Monocyte Chemoattractant Protein-1 (MCP1) Biomarker Activity (AID 2283090). Particulars: primary human HUVEC with PBMC; actives raise or lower the signal. The essentials: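 Values derive from bidirectional fitting of ELISA-measured MCP1 against DMSO controls. Readings were taken 24 h after dosing human vascular endothelial cells co-cultured with peripheral blood mononuclear cells under superantigen stimulation.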

Read-out in test [8]: E-selectin (Homo sapiens) (UniProt P16581)
Briefly: BSK_SAg_Eselectin: BioMAP Diversity Plus: SAg Assay for Eselectin Biomarker Activity (AID 2283091). To be noted: primary human HUVEC with PBMC; actives raise or lower the signal. The procedure, abridged:
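Endpoint values derive from bidirectional fitting relative to DMSO, using ELISA-measured E-selectin in a human vascular co-culture (umbilical vein endothelium plus PBMC) sampled 24 h after dosing.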

Read-out in test [9]: Monokine induced gamma interferon (MIG), CXCL9 (gene 4283)
The test is described as follows: BSK_SAg_MIG: BioMAP Diversity Plus: SAg Assay for Monokine induced gamma interferon (MIG) Biomarker Activity (AID 2283092). To be noted: primary human HUVEC with PBMC; actives raise or lower the signal. The essentials:
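HUVEC plus human PBMC co-culture, chemicals dosed and MIG (CXCL9) quantified by ELISA at 24 h. Bidirectional curve fitting against DMSO as negative control and baseline, so both gain and loss of signal count as activity.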

Test [10] in a line: BSK_SAg_PBMCCytotoxicity: PBMC Cytotoxicity Assessment in the BioMAP Diversity Plus: SAg Assay (AID 2283093).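 For AC50: PBMC superantigen activated with SEB plus TSST-1 one hour after compound addition.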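 Note: fitted both ways against DMSO so a hit may be loss or gain of signal.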 To be noted: primary human HUVEC with PBMC. The procedure, abridged:
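PBMC viability by Alamar Blue reduction, fluorescence read at 546/580 nm after 6 h dye exposure. Cells were dosed 1 h before SEB plus TSST-1 activation (20 ng/mL final each), then held 90 h; endothelial/PBMC human co-culture.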

Read-out in test [11]: Interleukin-8 (IL8), CXCL8 (gene 3576)
The test is described as follows: BSK_SAg_IL8: BioMAP Diversity Plus: SAg Assay for Interleukin-8 (IL8) Biomarker Activity (AID 2283094). To be noted: primary human HUVEC with PBMC; actives raise or lower the signal. The essentials: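 Chemicals were dosed onto a human endothelial–PBMC co-culture, and IL-8 was quantified by ELISA after 24 h. Both increases and decreases were fitted relative to DMSO.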

A short description of test [12]: BSK_SAg_Proliferation: Cell Proliferation Assessment in the BioMAP Diversity Plus: SAg Assay (AID 2283095).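 Note: relative cell number as total protein by SRB absorbance in sub-confluent culture.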 To be noted: primary human HUVEC with PBMC. The procedure, abridged:
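Absorbance of sulforhodamine B at 560 nm reports total protein in a human vascular endothelial/PBMC co-culture after 96 h chemical exposure. Gain or loss of signal is fitted in both directions against DMSO.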

The nature of test [13]: BSK_SAg_SRB: Viability Assessment in the BioMAP Diversity Plus: SAg Assay (AID 2283096).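 Note: cells read one day after compound addition; hits may be either gain or loss of signal compared with DMSO.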 Particulars: primary human HUVEC with PBMC. The procedure, abridged:
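Compounds were added to a human vascular co-culture of umbilical vein endothelium and PBMC. After 24 h, parallel cultures were fixed with 10% TCA, stained with 0.1% sulforhodamine B and read at 560 nm. Gain or loss of signal was fitted relative to DMSO.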

Where “and” joins values, the source holds several entries; their conditions need not be identical. Identical values can stand only once. A structure can be active in one record and inactive in another. Calls of active or inactive are those of the source. Rule for the calls: active = hit-call score of the fitted dose curve at least 0.9, where 1 is the maximum; inactive = score below 0.9.

As a reminder, the AC50 is the concentration giving half of the maximal activity seen.

Chain of Tumor necrosis factor (Homo sapiens) (P01375 whole entry, looked up): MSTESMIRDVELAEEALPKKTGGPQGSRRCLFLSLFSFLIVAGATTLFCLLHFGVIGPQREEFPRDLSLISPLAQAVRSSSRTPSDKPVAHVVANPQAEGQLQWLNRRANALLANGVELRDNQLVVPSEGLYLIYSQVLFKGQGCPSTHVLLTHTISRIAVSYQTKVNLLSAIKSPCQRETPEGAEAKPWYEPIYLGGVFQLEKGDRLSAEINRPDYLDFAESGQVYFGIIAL
Chain of E-selectin (Homo sapiens) (P16581 whole entry, looked up): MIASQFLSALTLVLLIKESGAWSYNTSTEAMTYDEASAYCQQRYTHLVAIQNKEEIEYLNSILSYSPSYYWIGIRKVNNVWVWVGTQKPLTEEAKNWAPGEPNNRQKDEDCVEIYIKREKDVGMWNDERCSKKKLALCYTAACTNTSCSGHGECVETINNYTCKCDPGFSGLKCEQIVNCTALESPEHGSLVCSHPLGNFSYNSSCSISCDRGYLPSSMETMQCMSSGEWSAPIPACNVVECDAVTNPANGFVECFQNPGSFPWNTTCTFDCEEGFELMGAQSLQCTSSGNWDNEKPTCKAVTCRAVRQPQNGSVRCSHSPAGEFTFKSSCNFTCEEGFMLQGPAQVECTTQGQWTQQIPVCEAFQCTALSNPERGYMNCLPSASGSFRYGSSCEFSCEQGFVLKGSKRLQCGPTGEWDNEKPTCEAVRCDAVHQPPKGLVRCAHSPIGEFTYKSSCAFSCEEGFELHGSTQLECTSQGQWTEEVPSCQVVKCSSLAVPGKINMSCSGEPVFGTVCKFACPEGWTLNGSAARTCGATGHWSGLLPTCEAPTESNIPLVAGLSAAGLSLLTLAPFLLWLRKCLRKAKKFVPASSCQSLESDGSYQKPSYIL

As to `FC(F)(Br)C(F)(F)C(F)(F)C(F)(F)C(F)(F)C(F)(F)Br`, the outcome in test [1], in test [2], in [3], in [4], in test [5] and in test [6] was inactive. In addition, the outcome with CD38, CD38 (gene 952) was “inactive”; with CD40, CD40 (gene 958) it was “inactive”; with CD69, CD69 (gene 969), “inactive”; in [7], “inactive”; in [8] it was “inactive”; in test [9] it was “inactive”. Further, the result in test [10], in [11], in test [12] and in [13] was inactive.
Consider `CCCCNc1ccccc1`, for which the result in test [1], in test [2], in test [3], in [4], in test [5] and in [6] was inactive. Besides, the outcome in the test with CD38, CD38 (gene 952) is “inactive”; with CD40, CD40 (gene 958) it was “inactive”; with CD69, CD69 (gene 969) it was “inactive”; in [7], “inactive”; in test [8] it was “inactive”; in test [9], “inactive”. Moreover, the outcome in [10], in test [11], in test [12] and in test [13] was inactive.
Take `O=C(Cl)C(F)(F)C(F)(F)C(F)(F)C(F)(F)C(F)(F)C(F)(F)C(F)(F)C(F)(F)F`: the AC50 in test [1] was 45.7 µM (active) and 47.4 µM (active) and 54.8 µM (active); in test [4], 39.5 µM (active) and 30 µM (active); in test [5], 54.8 µM (active) and 48.8 µM (active) and 47.2 µM (active); in [6], 30 µM (active) and 40.7 µM (active) and 45.5 µM (active); with CD40, CD40 (gene 958), 30 µM (active) and 48.9 µM (active); with CD69, CD69 (gene 969) it was 24.5 µM (active) and 30 µM (active) and 43.1 µM (active). Moreover, the AC50 in test [7] was 44.8 µM (active) and 43.8 µM (active); in test [11] it was 42.7 µM (active); in test [13], 42.7 µM (active) and 42.8 µM (active) and 30 µM (active). For the same molecule, the outcome is “inactive” in test [2]; “inactive” in test [3]; “inactive” in test [4]; “inactive” in the test with CD40, CD40 (gene 958); “inactive” in test [7]; “inactive” in test [8]. Moreover, the result in test [9], in test [10], in [11] and in test [12] was inactive.
`C=CC(=O)OCC(F)(F)C(F)(F)C(F)(F)C(F)(F)COC(=O)C=C`: the AC50 was 17.3 µM (active) and 19.4 µM (active) in test [1]; 8.08 µM (active) in test [2]; 21.4 µM (active) and 21.3 µM (active) in test [3]; 36.4 µM (active) and 34.8 µM (active) in [4]; 18.3 µM (active) and 18.1 µM (active) in test [5]; 16.6 µM (active) and 16.4 µM (active) in test [6]. Further, the AC50 was 13.1 µM (active) and 15.1 µM (active) with CD40, CD40 (gene 958); 14.5 µM (active) and 17.3 µM (active) in the test with CD69, CD69 (gene 969); 27.9 µM (active) and 25.1 µM (active) in test [7]; 15.5 µM (active) and 15.3 µM (active) in test [8]; 20.6 µM (active) and 20.9 µM (active) in test [9]; 28.9 µM (active) and 30 µM (active) in test [10]. The AC50 in [11] is 16.8 µM (active) and 25 µM (active); in [12], 8.2 µM (active) and 8.47 µM (active); in test [13], 44.6 µM (active) and 46.9 µM (active). The outcome in test [2] was inactive.
`C=CC(F)(F)C(F)(F)C(F)(F)C(F)(F)C(F)(F)C(F)(F)C(F)(F)C(F)(F)F`: the result in test [1], in test [2], in test [3], in [4], in [5] and in test [6] was inactive. Further, the outcome with CD38, CD38 (gene 952) is “inactive”; with CD40, CD40 (gene 958), “inactive”; with CD69, CD69 (gene 969), “inactive”; in test [7], “inactive”; in test [8], “inactive”; in [9], “inactive”. Further, the outcome in test [10], in [11], in [12] and in test [13] was inactive.
Consider `C=CC(=O)OCC(F)(F)C(F)(F)C(F)(F)C(F)(F)C(F)(F)C(F)(F)C(F)(F)F`, for which the result in [1], in test [2], in test [3], in test [4], in [5] and in [6] was inactive. Further, the outcome in the test with CD38, CD38 (gene 952) was “inactive”; with CD40, CD40 (gene 958), “inactive”; with CD69, CD69 (gene 969), “inactive”; in [7], “inactive”; in [8], “inactive”; in [9] it was “inactive”. Further, the outcome in test [10], in [11], in [12] and in test [13] was inactive. In addition, the AC50 in test [12] is 20 µM (active).

For the origin of these results see PubChem BioAssay (EPA / NIEHS).
